Source: PubChem BioAssay (National Center for Advancing Translational Sciences (NCATS))
IMPase Li cell = membrane-permeable IMPase blocker, potentiated with lithium; CHO-M1 cells, IP1 TR-FRET (IP-One), carbachol + lithium; Potency, µM (titrated, usually from 59.4 µM), for the others: at the top dose activity, negative = IMPase inhibition, most hits filed as inhibitors; actives 0.35% (n = 210,000); active means well fitted curve in the direction sought with a large enough effect; inconclusive means small, poorly fitted or top-dose-only effect, or another doubt; inactive means no such curve, though single readings can be large; an effect the other way counts as inactive or inconclusive;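 further: IP1 builds up when IMPase is blocked and the TR-FRET signal falls; potency means the concentration at half of the fitted maximal effect; plate controls were basal vehicle for no effect and high inhibitor control for full effect; nearly all actives have a fitted effect of over 50% in size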
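CHO-M1, 2000 cells/well, 16–30 h culture; cpd + low Li+, 30 min 37C; lysis with d2-IP1/Eu-anti-IP1 Ab, 10 min RT; TR-FRET 665/620 ratio and 620 channel; AC50 via Hill.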
HPGD block = blocks human HPGD enzyme activity | P15428 | actives 4.3% (n = 150,000) | Potency, µM, without a hit: top-dose activity change, negative = inhibition, actives largely listed as inhibitors | purified HPGD, NADH fluorescence kinetic, PGE2 substrate; further: potency means the concentration at half of the fitted maximal effect
Target sequence (P15428 whole entry, looked up): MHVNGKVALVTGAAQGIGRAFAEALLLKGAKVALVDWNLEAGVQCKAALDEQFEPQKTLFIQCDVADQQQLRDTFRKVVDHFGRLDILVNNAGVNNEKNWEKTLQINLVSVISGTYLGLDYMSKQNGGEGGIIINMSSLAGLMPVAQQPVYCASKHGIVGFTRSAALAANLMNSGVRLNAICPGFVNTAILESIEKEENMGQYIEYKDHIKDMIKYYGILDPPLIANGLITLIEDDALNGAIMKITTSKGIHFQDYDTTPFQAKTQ
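20 nM HPGD preincubated 15 min at room temperature with compound in 50 mM Tris-HCl pH 8, 0.01% Tween 20. Started with 1 mM NAD+ and 30 uM prostaglandin E2; NADH fluorescence (360/450 nm) read 5 times over 30-s intervals, last minus first.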
PNC inhibitor = inhibitors of perinucleolar compartment assembly. activity change (PNC), negative = inhibition, % at 10 µM. AID 2417. actives 3.1% (n = 140,000). PC3M PTB-GFP, PNC prevalence imaging, 16 h; hits give low values;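 active means readout at or below -70, meaning at least 70% loss of cells showing the perinucleolar compartment, a nuclear body marking cancer cells; inconclusive means readout between -30 and a set limit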;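 further: plate controls were DMSO wells for no effect and camptothecin positive control wells for full effect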
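Compounds are pinned in duplicate onto adhered PC3M cells stably expressing GFP-tagged PTB and incubated 16 h at 37 C. Cells are then fixed, nuclei stained with Hoechst, and PNC-positive cells counted.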
12-hLO inh = inhibitors of human 12-lipoxygenase (ALOX12); purified 12-hLO, xylenol orange hydroperoxide absorbance; Potency, µM (series often up to 57.1 µM), inactives show at the top dose activity change, negative = inhibition, most hits filed as inhibitors; actives 0.12% (n = 150,000); AID 1452; active means well fitted curve in the direction sought with a large enough effect; inconclusive means small, poorly fitted or top-dose-only effect, or another doubt; inactive means no such curve, though single readings can be large; an effect the other way counts as inactive or inconclusive; further: potency means the concentration at half of the fitted maximal effect; nearly all actives have a fitted effect of over 55% in size
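Lipoxygenase turnover measured by absorbance at 573 and 405 nm after Fe-XO development. Human 12hLO 150 nM, arachidonate 40 uM, pH 7.0 Hepes buffer with detergent; 15 min compound preincubation, 30 min reaction.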
ALDH1A1 inh = inhibitors of human aldehyde dehydrogenase 1A1 | AID 1030 | Purified ALDH1A1, NADH fluorescence, propionaldehyde substrate | Potency, µM (series often up to 75.3 µM), inactives show at the top dose activity, negative = inhibition, actives largely listed as inhibitors | P00352 | actives 7.3% (n = 220,000);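 further: potency means the concentration at half of the fitted maximal effect; plate controls were no enzyme wells and a reference inhibitor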
Target sequence (P00352 whole entry, looked up): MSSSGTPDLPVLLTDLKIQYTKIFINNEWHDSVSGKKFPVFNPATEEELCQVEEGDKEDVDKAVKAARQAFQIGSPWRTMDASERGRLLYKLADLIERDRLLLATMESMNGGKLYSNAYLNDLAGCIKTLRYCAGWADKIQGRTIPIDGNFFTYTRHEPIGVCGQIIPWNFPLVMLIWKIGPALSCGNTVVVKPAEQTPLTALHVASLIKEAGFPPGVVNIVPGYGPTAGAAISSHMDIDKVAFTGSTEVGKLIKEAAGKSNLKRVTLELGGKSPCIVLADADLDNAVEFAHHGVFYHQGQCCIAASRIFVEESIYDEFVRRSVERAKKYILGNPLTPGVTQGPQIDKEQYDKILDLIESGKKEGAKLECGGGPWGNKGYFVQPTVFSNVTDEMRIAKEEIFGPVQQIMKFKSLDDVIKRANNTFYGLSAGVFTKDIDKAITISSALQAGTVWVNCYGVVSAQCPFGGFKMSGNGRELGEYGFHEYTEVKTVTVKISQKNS
IMPase cell inh = membrane-permeable compound that blocks inositol monophosphatase | P97697 | CHO-M1 cells, IP1 accumulation, HTRF TR-FRET ratio | 120,000 tested, under 10 active | inhibition (IP1 accumulation), % at 46.1 µM | AID 901; active means well fitted curve in the direction sought with a large enough effect in the signal ratio, not every such curve was filed as active; inconclusive means small, poorly fitted or top-dose-only effect, or a change in a side signal; inactive means no such curve, though single readings can be large or run the other way; the % refers to the signal ratio;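 further: cells stimulated with carbachol in lithium chloride buffer; plate controls were DMSO basal wells for no effect and reference inhibitor wells for full effect; higher means more IMPase inhibition seen as more IP1 and lower FRET ratio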
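Cellular IMPase inhibition is scored as a rise in cytosolic IP1, detected by competitive TR-FRET between d2-labelled IP1 and a europium anti-IP1 antibody. M1-expressing CHO cells were stimulated with carbachol for 30 min at 37C, with lithium (50 mM LiCl) present in the buffer.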
* = called active by the depositor; ? = inconclusive; . = no result shown; [ ] = remark or other dose. The list is not random: actives were taken first. Their share in the collection is about 11%. Unless noted, the call rests on the fitted dose curve; in most records, active means well fitted inhibition curve with a large enough effect (not every such curve was filed as active); inconclusive means small, poorly fitted or top-dose-only effect, or another doubt; inactive means no such curve, though single readings can be large or run the other way. Unless noted, on the % scale 0 is the no-effect control and ±100 the full control effect.

SMILES	IMPase Li cell	HPGD block	PNC inhibitor	12-hLO inh	ALDH1A1 inh	IMPase cell inh
CCc1nc(-c2ccc(C)nc2OC)no1	12%[38.3 µM]	-1%	-7	1%	-1%	16
O=C(CCCN1C(=O)c2cccc3cccc(c23)C1=O)N1CCN(c2ncccn2)CC1	-4%	.	.	.	28µM*	.
CCCCOC(=O)Nc1nnc(C(C)C)s1	-8%	.	.	.	-5%	.
Cc1cccc(Cc2c(C)nc3nc(SCC(=O)NCc4ccco4)nn3c2C)c1	3%[38.3 µM]	16µM*	20	1%	25µM*	0
Cc1cc(C)c2cc(C)c(SCC(=O)NCc3ccco3)nc2c1	10%	.	.	.	14µM*	.
CCOC(=O)c1ccc(NC(=O)CSc2nc3sc(C(=O)O)c(C)c3c(=O)[nH]2)cc1	-4%	.	.	.	14µM*	.
CC(C)(Oc1ccc(Cl)cc1)C(=O)N/N=C/c1cn[nH]c1-c1ccccc1	57%[38.3 µM]	-28%	-19	-25%	8.9µM*	12
Cc1cc(Cc2c(C)c(C)c(Cc3cc(C)cc(C(C)(C)C)c3O)c(C)c2C)c(O)c(C(C)(C)C)c1	28%	-6%	.	-5%[11.4 µM]	7%[13.5 µM]	.
CCOC(=O)c1c(NC(=O)Cn2cnc([N+](=O)[O-])n2)sc2c1CCCC2	4%	-17%	30	-3%	?	5
N#CCSc1nc2ccccc2c(=O)n1CCCC(=O)NCC1CCCO1 (centres undefined)	9%	.	.	.	28µM*	.
CCOc1cccc2cc(C(=O)N3CCc4ccccc4C3)c(=O)oc12	24%[38.3 µM]	4.5µM*	28	-9%	-12%	-8
O=C(NCC1CCCO1)c1ccc(COc2ccc(Cl)cc2)cc1 (centres undefined)	11%	.	.	.	5%	.
CCn1c2ccccc2c(=O)c2ccccc21	16%	.	.	.	?	.
Cc1cccc(Cn2cc(/C=C/[N+](=O)[O-])c3ccccc32)c1	28%[38.3 µM]	-11%	-25	-15%	?	9
NC(=O)c1c(N)sc2c1CCCC2	4%[38.3 µM]	32µM*	16	-25%	13µM*	-5
O=C(/C=C/c1ccc2c(c1)OCO2)c1cccs1	8%	?	.	-25%	?	9
Cc1nn(-c2ccccc2)c(C)c1/C=N/NC(=O)c1cc(C(C)(C)C)[nH]n1	40%	-27%	-83*	-2%	?	6
c1nc(N2CCC3(CC2)OCCO3)c2[nH]cnc2n1	-2%	-5%	-113*	-1%	15%	.
Cc1ccc2c(c1)c(=O)c1ccccc1n2CCCC(=O)Nc1c(F)cccc1F	.	.	.	.	.	-5
O=C(N/N=C/c1ccc(N2CCOCC2)s1)c1ccc(NS(=O)(=O)c2cccs2)cc1	.	.	.	.	16µM*	.
COc1ccccc1OCCCCOc1ccccc1C(C)=O	9%	-8%	-10	-1%	7%	.
O=C(CN1CCC(NC(=O)c2ccccc2F)CC1)Nc1ccc2c(c1)OCCO2	3%	.	.	.	13µM*	.
Cc1ccc(S(=O)(=O)N(C)C)cc1NC(=S)NC(=O)C12CC3CC(CC(C3)C1)C2	5%	-5%	?	5%	?	.
CC1CCN(CC(=O)N2c3ccccc3CC2C)CC1 (centres undefined)	9%	.	.	.	?	.
CCc1cccc(CC)c1NC(=O)CN1C(=O)C(=O)c2ccccc21	.	.	.	.	.	10
SMILES	IMPase Li cell	HPGD block	PNC inhibitor	12-hLO inh	ALDH1A1 inh	IMPase cell inh
CCCC(=O)Nc1sc(C)c(C)c1C#N	4%	.	.	.	?	.
COC(=O)c1c(NC(=O)COc2ccc(C)cc2Br)sc2c1CCCC2	.	.	.	.	.	4
CCOc1ccc2nc(SCC)[nH]c2c1	-14%[38.3 µM]	?	30	-2%	2%	1
COc1ccc(CCNCC(=O)Nc2ccc(C)c(S(=O)(=O)N(C)C)c2)cc1OC	.	.	.	.	16µM*	.
CC(C)N(C(=O)Cn1cc(SCC(=O)NCC2CCCO2)c2ccccc21)C(C)C (centres undefined)	2%	.	.	.	-1%	.
ClCc1nnc(-c2ccccc2)o1	-5%	-15%	-1	1%	7.9µM*	.
CCCC(=O)N1CCN(c2ccc(NC(=S)NC(=O)c3cccc(C)c3)cc2)CC1	18%	.	.	.	20µM*	.
CC(C)C[C@@H](CC(=O)N[C@@H](CCC(=O)O)CC(=O)O)NC(=O)[C@@H]1CCCC[C@H]1NC(=O)C[C@H](CCCN)NC(=O)C[C@H](Cc1c[nH]c2ccccc12)NC(=O)[C@@H]1CCCC[C@H]1N	7%	-1%	.	1%	-9%	.
Cc1ccc2[nH]c(=O)c(CN(Cc3ccc4c(c3)OCO4)Cc3nnnn3Cc3ccco3)cc2c1	13%[38.3 µM]	-6%	-9	-16%	25µM*	9
O=C(Nc1cccc2c1CCCC2)C1CCN(c2nnnn2-c2ccccc2)CC1	10%	-10%	?	0%	8.9µM*	10
O=C(CN(CCc1ccccc1)C(=O)CNS(=O)(=O)c1ccccc1)NCc1ccco1	4%[38.3 µM]	-8%	?	0%	-13%	7
O=C(N/N=C/c1ccc(N2CCOCC2)cc1)c1ccccc1OCCOc1ccccc1	-15%	.	.	.	?	.
N#CCc1ccc(C(=O)c2ccccc2)s1	7%[38.3 µM]	28µM*	-82*	1%	?	-13[1.84 µM]
O=C(CCc1nc(-c2ccccc2Cl)no1)NCC1CCCO1 (centres undefined)	-10%	.	.	.	-8%	.
CCN(CC)S(=O)(=O)c1ccc(Cl)c(C(=O)NCc2ccco2)c1	8%	.	.	.	?	.
c1ccc2c(c1)Cc1cc3cc4c(cc3nc1-2)OCO4	1%	?	.	-15%	?	.
CCOC(=O)c1oc2ccccc2c1CN1CCOCC1	-1%[38.3 µM]	-9%	11	0%	11µM*	5
CC(C)CNS(=O)(=O)c1ccc(CCC(=O)NCc2ccco2)cc1	12%	-21%	0	5%	2µM*	8
COc1ccc(CCNC(=O)COC(=O)c2cc(OC)c(OC)cc2OC)cc1OC	?	.	.	.	4%	.
